Most compounds without a hit are left out; they make up all but 3% or so of the library.
ClpP mod: qHTS Assay for Activators of ClpP. Potency, µM (highest dose often 57.5 µM), for inactives: at the highest dose activity change, negative = active. purified B. subtilis ClpP, FRET peptide cleavage, 20 min. hit rate 1.9% among 340,000; active means well fitted falling curve with a large enough effect; inconclusive means small, poorly fitted or top-dose-only effect; inactive means no such curve, though single readings can be large or run the other way; further: potency means the concentration at half of the fitted maximal effect; the source files actives as falling curves though it sought activators and does not explain the sign; nearly all actives have a fitted effect of over 65% in size
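ClpP 10 microg/mL final, pH 8 Tris/KCl buffer with BSA, glycerol, Tween-20; compound pinned in; FRET-FV substrate; RT 20 min; Ex320/Em430; ΔFRET vs ADEP 5.8 microM, DMSO, no enzyme.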
LDHA block: LDHA (human) enzyme inhibition | P00338 | purified LDHA, NADH/diaphorase-resazurin fluorescence; hits give low values | activity change, % (values are at about 110 or 230 µM) | hit rate 0.15% among 480,000 | AID 1347041; in the data active means activity change below about -30%; inconclusive means mostly about -25% to -30%;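 further: plate controls were DMSO wells for no effect and wells without enzyme for full effect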
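Remaining NADH was detected by diaphorase (0.133 mg/mL) converting 37 µM resazurin to fluorescent resorufin, read at 0 and 20 minutes. The preceding 5-minute room-temperature reaction used 2 nM LDHA, 0.2 mM sodium pyruvate and 0.06 mM NADH at pH 7.4.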
ALOX12 inh: ALOX12 (human) lipoxygenase inhibition | purified 12hLO, xylenol orange hydroperoxide absorbance | Potency, µM (highest dose often 108 µM), for the others: top-dose activity change, negative = inhibition, most hits filed as inhibitors | hit rate 1.1% among 580,000 | AID 1671190; active means well fitted inhibition curve with a large enough effect; inconclusive means small, poorly fitted or top-dose-only effect, or another doubt; inactive means no such curve, though single readings can be large or run the other way; further: potency means the concentration at half of the fitted maximal effect; on the % scale 0 is the no-effect control and ±100 the full control effect
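Purified human 12hLO at 150 nM in 25 mM Hepes, 0.01% Triton X-100, pH 7.0, preincubated 15 min at room temperature with compound. Reaction started with 40 uM arachidonic acid, 30 min at room temperature. Hydroperoxide measured by Fe-xylenol orange, 573/405 nm absorbance ratio.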
KCNH2 WT inh: KCNH2 (human, wildtype) channel inhibition. hit rate 0.37% among 340,000. activity change, % at 1.84 µM. U2OS, BacMam KCNH2, thallium flux FluxOr; hits give low values. Q12809;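 active means maximum activity change below -70%; inconclusive means maximum activity change between -70% and -50%; inactive means maximum activity change above -50%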; further: on the % scale 0 is the no-effect control and ±100 the full control effect
Target sequence (Q12809 whole entry, looked up): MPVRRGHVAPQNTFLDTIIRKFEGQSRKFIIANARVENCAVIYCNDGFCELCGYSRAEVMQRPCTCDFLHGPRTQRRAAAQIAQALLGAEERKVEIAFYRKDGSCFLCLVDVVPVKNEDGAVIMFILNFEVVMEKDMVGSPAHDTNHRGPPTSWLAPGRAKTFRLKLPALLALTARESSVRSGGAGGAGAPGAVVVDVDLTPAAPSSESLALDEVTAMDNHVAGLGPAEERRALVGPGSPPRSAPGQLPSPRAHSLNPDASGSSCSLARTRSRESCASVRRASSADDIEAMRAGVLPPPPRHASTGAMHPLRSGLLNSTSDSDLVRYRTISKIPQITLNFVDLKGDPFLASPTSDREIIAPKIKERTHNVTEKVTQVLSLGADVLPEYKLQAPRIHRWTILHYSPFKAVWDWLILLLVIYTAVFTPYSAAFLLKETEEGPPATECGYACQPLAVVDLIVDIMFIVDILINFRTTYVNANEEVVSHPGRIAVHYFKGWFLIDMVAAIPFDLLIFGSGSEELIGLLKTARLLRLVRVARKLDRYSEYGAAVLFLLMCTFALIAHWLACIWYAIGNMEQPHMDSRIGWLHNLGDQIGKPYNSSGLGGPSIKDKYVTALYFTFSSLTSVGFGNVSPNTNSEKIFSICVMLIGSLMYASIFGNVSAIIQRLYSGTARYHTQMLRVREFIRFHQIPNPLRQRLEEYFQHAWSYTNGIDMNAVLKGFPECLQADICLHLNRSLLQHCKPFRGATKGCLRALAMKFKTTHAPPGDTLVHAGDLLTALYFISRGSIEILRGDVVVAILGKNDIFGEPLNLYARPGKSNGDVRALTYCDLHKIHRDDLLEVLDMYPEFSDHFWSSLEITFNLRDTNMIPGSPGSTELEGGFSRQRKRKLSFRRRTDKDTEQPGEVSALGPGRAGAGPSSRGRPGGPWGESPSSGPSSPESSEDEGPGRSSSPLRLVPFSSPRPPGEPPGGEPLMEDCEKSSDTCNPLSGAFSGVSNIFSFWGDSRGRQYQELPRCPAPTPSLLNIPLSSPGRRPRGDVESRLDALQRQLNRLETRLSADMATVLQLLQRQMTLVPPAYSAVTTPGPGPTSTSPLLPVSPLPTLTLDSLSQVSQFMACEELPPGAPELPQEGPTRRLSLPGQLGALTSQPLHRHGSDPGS
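U2OS cells were transduced with wild-type KCNH2 virus (2.03 x 10^8 / mL) for 4 h at room temperature, then cultured overnight at 37 C. Thallium flux was read with FluxOr dye. Rate constants were normalized to DMSO controls.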
KCNH2 3.1 block: blocks the human KCNH2 3.1 channel isoform. U2OS KCNH2 3.1, thallium flux FluxOr; hits give low values. hit rate 0.95% among 340,000. activity change, % (tested at about 1.8 µM);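 active means maximum activity change below -70%; inconclusive means maximum activity change from -70% to -50%; inactive means maximum activity change above -50%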;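 further: thallium influx rate constant from kinetic fluorescence after stimulation buffer; on the % scale 0 is the no-effect control and ±100 the full control effect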
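Normalized rate constant (relative to positive and negative DMSO controls) derived from a 2 min kinetic fluorescence read after stimulation; U2OS cells expressing the 3.1 isoform via virus at 1.77 x 10^8 /mL.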
Chronic BCR inh: inhibitors of chronic active B-cell receptor signaling; ABC-DLBCL IkBa-CBG/CBR reporter, luminescence ratio, 4 h; Potency, µM (top dose mostly 46.1 µM), inactives show top-dose activity change, negative = inhibition, usual class: inhibitors; hit rate 0.05% among 340,000; active means well fitted inhibition curve with a large enough effect in the signal ratio, with a control signal flat, not every such curve was filed as active; inconclusive means small, poorly fitted or top-dose-only effect, or effect the other way, or a change in a side signal; the % refers to the signal ratio;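 further: potency means the concentration at half of the fitted maximal effect; plate controls were basal doxycycline-induced cells for no effect and cells given 10 µM MG132 for full effect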
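TMD8 ABC-DLBCL cells carrying doxycycline-inducible green luciferase fused to IkappaBalpha plus unfused red luciferase were exposed to compounds (up to 46 uM) for 4 hrs at 37C. Activity came from the overlap-corrected green/red luminescence ratio.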
* = called active by the depositor; ? = inconclusive; · = not tested or not shown; [ ] = remark or other dose.

SMILES	ClpP mod	LDHA block	ALOX12 inh	KCNH2 WT inh	KCNH2 3.1 block	Chronic BCR inh
CC(=O)c1ccc(S(=O)(=O)N2CCN(c3nc(-c4cccs4)nc4ccccc34)CC2)cc1	-9.4%	-0.2	·	·	·	·
CN(C)CCCNCCc1ccccc1	·	8.7	?	·	·	·
COC(=O)c1ccccc1NC(=O)NCC1CCCO1 (stereo not given)	25.1µM*	-1.9	-2.4%	-1.7	-20.5	3.9%
COc1ccccc1N1CCN(CCCC(=O)c2ccc(F)cc2)CC1	-2.2%	-1.4	-21.9%	44.9	-70.4*	-0.5%
CCCCCCOc1ccc(C(=O)CCN(C)C)cc1	·	1.0	31.6µM*	·	·	·
COCCNc1ncnc2ccc(-c3ccccc3C(F)(F)F)cc12	·	·	20µM*	·	·	·
Clc1ccccc1CN1CCN(CCCc2ccccc2)CC1	·	?	-36.3%	16.5	-78.0*	?
Cc1cc(C)n(C(=O)C2CCCN2S(=O)(=O)c2ccc(Cl)cc2)n1 (stereo not given)	1.6%	-5.2	-7.5%	-6.1	-9.8	3.2%
CCN(CC)c1ccc(/C=N/NC(=O)c2ccco2)c(O)c1	-13.7%	-2.5	0.0%	8.2	6.6	?
COc1cccc(OC)c1OCCCCCCN1CCN(C)CC1	1.0%	-0.5	0.0%	5.2	-21.4	?
CCCNc1nc2ccccc2nc1C(=O)Nc1cccc(Cl)c1	·	6.8	-9.7%	·	·	·
Cc1ccc(S(=O)(=O)N2CCN(Cc3nc4sc5c(c4c(=O)[nH]3)CCCC5)CC2)cc1	-0.7%	-5.3	3.7%	5.4	-13.6	-2.0%
O=C(c1ccc(F)cc1)N1CCC(C(=O)N(Cc2ccccc2)c2ccccc2)CC1	-0.6%	-5.1	2.8%	-3.4	-7.0	1.7%
Cc1ccc(C(=O)Nc2cc(S(=O)(=O)N3CCCCC3)ccc2Oc2ccccc2)cn1	·	8.1	-28.0%	·	·	·
Cc1nn(-c2ccccc2)c(C)c1C(=O)OC(C)C(=O)Nc1ccc(C(N)=O)cc1 (stereo not given)	-5.1%	-3.2	-16.1%	-1.9	4.4	-8.0%
O=C(Nc1ccccc1C(=O)O)c1cccc(S(=O)(=O)Nc2ccc(Br)cc2)c1	-1.6%	-11.9	15.8µM*	-3.0	-21.5	?
COc1ccc(CNC(=S)N/N=C(\C)c2ccc(OC)cc2)cc1	·	-7.0	?	1.9	7.2	?
O=C(OCCN1CCOCC1)c1ccc(OCCN2CCOCC2)cc1	?	-5.0	?	-0.5	-15.5	-3.9%
O=C1OC(CN(Cc2ccccc2)Cc2ccccc2)CN1N=Cc1ccc([N+](=O)[O-])o1 (stereo not given)	·	-2.7	12.6µM*	-24.3	-47.2	·
Cc1ccc(N2C(=O)c3cccc4c([N+](=O)[O-])ccc(c34)C2=O)c2cccnc12	-0.2%	-7.7	0.4%	-28.5	-98.2*	5.7%
O=C(NCc1ccc2c(c1)OCO2)c1nn(-c2ccc(Cl)cc2)nc1CO	·	-11.2	-10.9%	·	·	·
Cc1ccc(NC(=O)Cn2c(O)c(N=NC(N)=O)c3ccccc32)cc1	·	-6.9	-12.6%	-3.8	11.4	-9.6%
CC1(C)Cc2c(sc3c2c(N)nc(=S)n3Cc2ccc(Br)cc2)CO1	·	-6.0	0.0%	?	-103.8*	0.5%
COc1ccc2[nH]cc(CCNc3ccnc(-c4ccc5c(c4)OCO5)n3)c2c1	·	·	44.7µM*	·	·	·
Cc1cccc(NC(=O)c2oc3ccccc3c2NC(=O)Cc2coc3cc(C)cc(C)c23)c1	-1.6%	2.0	-11.1%	·	·	·
SMILES	ClpP mod	LDHA block	ALOX12 inh	KCNH2 WT inh	KCNH2 3.1 block	Chronic BCR inh
CCOCCOC1CCN(C(=O)c2c[nH]c3ccccc23)CC1	·	·	33.5%	·	·	·
Cn1c(COc2ccc(C(C)(C)C)cc2)nnc1SCc1csc(-c2ccc(F)cc2)n1	·	-2.2	?	·	·	·
COc1cc([N+](=O)[O-])c(OC)cc1SCc1n[nH]c(=S)n1-c1ccc(F)cc1	·	1.3	44.7µM*	-8.4	-8.5	?
CC(CNC(=O)Cn1nc(C(N)=O)c2ccccc2c1=O)(c1ccccc1)c1ccccc1	·	7.4	31.6µM*	·	·	·
COc1ccccc1NC(=O)CN(C)S(=O)(=O)c1cccc2cccnc12	0.7%	-3.8	-4.7%	3.2	-5.4	0.7%
CCOC(=O)c1c(-c2cc(OC)c(OC)c(OC)c2)csc1N	-0.2%	8.0	-17.2%	-6.1	14.4	·
O=C(/C=C/c1cnc2ccccc2n1)NCc1ccccc1	·	13.6	?	·	·	·
O=C1c2ccccc2NC(c2cccc(F)c2)N1Cc1ccccc1 (stereo not given)	3.8%	-1.9	?	20.9	-13.3	1.1%
Cc1ccc(-c2[nH]c(=S)[nH]c(=O)c2C#N)cc1	-1.9%	1.7	15.8µM*	-1.0	28.5	4.8%
Cc1oc(-c2cccc(Cl)c2)nc1CN1CCC(C(=O)N2CCN(c3ccccc3F)CC2)CC1	-7.0%	8.3	-16.1%	-3.4	-91.2*	17.0%
COc1ccc2c(c1)OC[C@H]1[C@H]2N2C(=O)CN(Cc3ccco3)C(=O)[C@@]2(C)[C@H]1c1ccccc1	1.6%	5.5	7.08µM*	14.1	?	?
O=C(O)Cc1ccc(S(=O)(=O)Cc2ccccc2)cc1	·	3.1	1µM*	·	·	·
Cc1cc(C)c2cc(CN(CCCN(C)C)C(=S)NCc3ccccc3)c(=O)[nH]c2c1	-0.3%	-5.7	-13.6%	17.2	-1.8	-0.9%
c1ccc(CNc2nc(N3CCN(Cc4ccccc4)CC3)nc3ccccc23)cc1	·	-0.4	?	-42.5	-104.4*	?
CCc1ccc2occ(CC(=O)Nc3c(C(=O)Nc4ccc(C)cc4)oc4ccccc34)c2c1	260.5%	-8.8	-0.7%	·	·	·
FC(F)(F)c1cc(-c2ccccc2)nc(-n2cc(Cl)cn2)n1	-1.1%	-1.6	-3.1%	-6.4	-0.1	?
Nc1nc(CN2CCN(C(c3ccccc3)c3ccccc3)CC2)nc(Nc2ccccc2)n1	1.6%	0.9	?	-24.6	-98.1*	-3.6%
CCc1ccc(-c2nn(-c3ccccc3)cc2C2SCC(=O)N2Cc2ccco2)cc1 (stereo not given)	-6.6%	-1.8	-15.2%	-2.1	-36.8	?
Cc1cc(-c2ccccc2)nc2c(Br)c(C(=O)O)nn12	-2.2%	2.9	·	-4.8	-82.2*	·
